# Test results as given in the supplement of paper PMC10849652.
# About 7,900 targets were measured; listed, in parts, are those with a hit and a random draw of the rest. About 0.6% of all pairs of compound and target were hits. Values without a mark were called inactive.
# What was measured:
# Experiment in all cases: log2 fold change, soluble protein after heating vs DMSO (PISA); higher = thermal stabilisation; K562 cells, 10 uM, 30 min; active = over 0.2 and 3.5 SD of the protein, either way, in both replicates (recomputed)
# [1] = compound: COC1=CC=C(C=C1)CN2C=CC3=C2C=C(C=C3)C(=O)NO
# How it was run: (§1)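 K562 cells at 2×10^6 cells/mL were treated for 30 min with 10 μM compound, and aliquots were heated for 3 min over 48°C-58°C before pooling. Extraction used PBS with 0.5% NP-40 at 4°C, and soluble protein was the supernatant after 21,000xg for 90 min, measured by TMTpro 16plex LC-MS/MS with channel sums equalised. Thermal stability values, relative to control samples and from duplicates, are log2 fold changes.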
# filanesib = compound: CON(C)C(=O)N1N=C(c2cc(F)ccc2F)S[C@@]1(CCCN)c1ccccc1 [filanesib]
# How it was run: as §1
# zotarolimus = compound: CO[C@H]1C[C@@H]2CC[C@@H](C)[C@@](O)(O2)C(=O)C(=O)N2CCCC[C@H]2C(=O)O[C@H]([C@H](C)C[C@@H]2CC[C@H](n3cnnn3)[C@H](OC)C2)CC(=O)[C@H](C)/C=C(\C)[C@@H](O)[C@@H](OC)C(=O)[C@H](C)C[C@H](C)/C=C/C=C/C=C/1C [zotarolimus]
# How it was run: as §1
# idasanutlin = compound: COc1cc(C(=O)O)ccc1NC(=O)[C@@H]1N[C@@H](CC(C)(C)C)[C@](C#N)(c2ccc(Cl)cc2F)[C@H]1c1cccc(Cl)c1F [idasanutlin]
# How it was run: as §1
# alisertib = compound: COc1cc(Nc2ncc3c(n2)-c2ccc(Cl)cc2C(c2c(F)cccc2OC)=NC3)ccc1C(=O)O [alisertib]
# How it was run: as §1
# [2] = compound: COc1cc2nc(-c3cc(F)ccc3O)nc(N[C@@H]3CNC[C@H]3C(C)(C)O)c2cc1OC
# How it was run: as §1
# gefitinib = compound: COc1cc2ncnc(Nc3ccc(F)c(Cl)c3)c2cc1OCCCN1CCOCC1 [gefitinib]
# How it was run: as §1
# [3] = compound: COc1cccc2cc(-c3nc([C@H]4CC[C@H](C(=O)O)CC4)n4ncnc(N)c34)[nH]c12
# How it was run: as §1
# lapatinib = compound: CS(=O)(=O)CCNCc1ccc(-c2ccc3ncnc(Nc4ccc(OCc5cccc(F)c5)c(Cl)c4)c3c2)o1 [lapatinib]
# How it was run: as §1
# pictilisib = compound: CS(=O)(=O)N1CCN(Cc2cc3nc(-c4cccc5[nH]ncc45)nc(N4CCOCC4)c3s2)CC1 [pictilisib]
# How it was run: as §1
# UniProt Q16891, sequence (Q16891 whole entry, looked up): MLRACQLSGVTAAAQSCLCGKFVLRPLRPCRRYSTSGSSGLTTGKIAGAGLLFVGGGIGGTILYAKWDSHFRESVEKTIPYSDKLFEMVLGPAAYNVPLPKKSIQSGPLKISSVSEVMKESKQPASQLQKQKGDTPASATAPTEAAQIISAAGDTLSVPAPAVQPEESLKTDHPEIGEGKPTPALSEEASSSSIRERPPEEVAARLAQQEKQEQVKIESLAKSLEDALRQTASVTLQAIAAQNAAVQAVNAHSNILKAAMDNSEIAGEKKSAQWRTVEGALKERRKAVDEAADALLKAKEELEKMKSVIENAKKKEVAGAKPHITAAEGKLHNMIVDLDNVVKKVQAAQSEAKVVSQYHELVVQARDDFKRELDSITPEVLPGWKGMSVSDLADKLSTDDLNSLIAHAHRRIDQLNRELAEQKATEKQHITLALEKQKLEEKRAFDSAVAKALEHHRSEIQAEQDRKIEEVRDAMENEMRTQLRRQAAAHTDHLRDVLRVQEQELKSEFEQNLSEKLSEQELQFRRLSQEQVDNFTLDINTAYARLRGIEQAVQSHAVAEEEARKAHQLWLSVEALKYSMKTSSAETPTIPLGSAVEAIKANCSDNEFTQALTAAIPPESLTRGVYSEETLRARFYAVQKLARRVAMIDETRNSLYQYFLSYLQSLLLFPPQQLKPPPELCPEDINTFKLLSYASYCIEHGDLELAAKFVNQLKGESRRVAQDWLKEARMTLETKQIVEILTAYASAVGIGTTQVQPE
# UniProt Q8NE86, sequence (Q8NE86 whole entry, looked up): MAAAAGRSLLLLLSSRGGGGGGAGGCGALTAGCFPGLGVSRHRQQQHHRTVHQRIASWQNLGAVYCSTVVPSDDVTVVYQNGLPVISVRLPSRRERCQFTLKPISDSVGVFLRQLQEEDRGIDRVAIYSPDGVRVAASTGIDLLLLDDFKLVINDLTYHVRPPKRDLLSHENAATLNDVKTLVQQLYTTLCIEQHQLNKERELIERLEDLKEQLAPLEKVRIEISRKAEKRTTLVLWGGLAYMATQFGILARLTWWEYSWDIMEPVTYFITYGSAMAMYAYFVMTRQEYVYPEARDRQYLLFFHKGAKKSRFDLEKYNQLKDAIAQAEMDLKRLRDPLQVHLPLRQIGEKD
# UniProt Q4G0J3, sequence (Q4G0J3 whole entry, looked up): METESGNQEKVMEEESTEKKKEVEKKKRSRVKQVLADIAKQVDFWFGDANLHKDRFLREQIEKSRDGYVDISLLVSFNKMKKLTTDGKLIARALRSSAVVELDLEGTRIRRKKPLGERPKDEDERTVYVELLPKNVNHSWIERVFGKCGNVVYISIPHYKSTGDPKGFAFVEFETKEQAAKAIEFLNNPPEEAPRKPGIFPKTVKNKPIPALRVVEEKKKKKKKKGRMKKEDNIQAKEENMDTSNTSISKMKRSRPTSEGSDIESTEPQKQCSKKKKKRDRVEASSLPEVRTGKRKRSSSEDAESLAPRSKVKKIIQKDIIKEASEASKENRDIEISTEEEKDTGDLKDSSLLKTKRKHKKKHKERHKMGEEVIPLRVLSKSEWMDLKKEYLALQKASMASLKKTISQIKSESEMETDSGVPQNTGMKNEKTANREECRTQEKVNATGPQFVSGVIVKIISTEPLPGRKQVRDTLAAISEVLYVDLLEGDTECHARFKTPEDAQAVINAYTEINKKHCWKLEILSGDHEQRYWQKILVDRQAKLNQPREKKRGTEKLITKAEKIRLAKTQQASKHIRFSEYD
# UniProt P11717, sequence (P11717 whole entry, looked up): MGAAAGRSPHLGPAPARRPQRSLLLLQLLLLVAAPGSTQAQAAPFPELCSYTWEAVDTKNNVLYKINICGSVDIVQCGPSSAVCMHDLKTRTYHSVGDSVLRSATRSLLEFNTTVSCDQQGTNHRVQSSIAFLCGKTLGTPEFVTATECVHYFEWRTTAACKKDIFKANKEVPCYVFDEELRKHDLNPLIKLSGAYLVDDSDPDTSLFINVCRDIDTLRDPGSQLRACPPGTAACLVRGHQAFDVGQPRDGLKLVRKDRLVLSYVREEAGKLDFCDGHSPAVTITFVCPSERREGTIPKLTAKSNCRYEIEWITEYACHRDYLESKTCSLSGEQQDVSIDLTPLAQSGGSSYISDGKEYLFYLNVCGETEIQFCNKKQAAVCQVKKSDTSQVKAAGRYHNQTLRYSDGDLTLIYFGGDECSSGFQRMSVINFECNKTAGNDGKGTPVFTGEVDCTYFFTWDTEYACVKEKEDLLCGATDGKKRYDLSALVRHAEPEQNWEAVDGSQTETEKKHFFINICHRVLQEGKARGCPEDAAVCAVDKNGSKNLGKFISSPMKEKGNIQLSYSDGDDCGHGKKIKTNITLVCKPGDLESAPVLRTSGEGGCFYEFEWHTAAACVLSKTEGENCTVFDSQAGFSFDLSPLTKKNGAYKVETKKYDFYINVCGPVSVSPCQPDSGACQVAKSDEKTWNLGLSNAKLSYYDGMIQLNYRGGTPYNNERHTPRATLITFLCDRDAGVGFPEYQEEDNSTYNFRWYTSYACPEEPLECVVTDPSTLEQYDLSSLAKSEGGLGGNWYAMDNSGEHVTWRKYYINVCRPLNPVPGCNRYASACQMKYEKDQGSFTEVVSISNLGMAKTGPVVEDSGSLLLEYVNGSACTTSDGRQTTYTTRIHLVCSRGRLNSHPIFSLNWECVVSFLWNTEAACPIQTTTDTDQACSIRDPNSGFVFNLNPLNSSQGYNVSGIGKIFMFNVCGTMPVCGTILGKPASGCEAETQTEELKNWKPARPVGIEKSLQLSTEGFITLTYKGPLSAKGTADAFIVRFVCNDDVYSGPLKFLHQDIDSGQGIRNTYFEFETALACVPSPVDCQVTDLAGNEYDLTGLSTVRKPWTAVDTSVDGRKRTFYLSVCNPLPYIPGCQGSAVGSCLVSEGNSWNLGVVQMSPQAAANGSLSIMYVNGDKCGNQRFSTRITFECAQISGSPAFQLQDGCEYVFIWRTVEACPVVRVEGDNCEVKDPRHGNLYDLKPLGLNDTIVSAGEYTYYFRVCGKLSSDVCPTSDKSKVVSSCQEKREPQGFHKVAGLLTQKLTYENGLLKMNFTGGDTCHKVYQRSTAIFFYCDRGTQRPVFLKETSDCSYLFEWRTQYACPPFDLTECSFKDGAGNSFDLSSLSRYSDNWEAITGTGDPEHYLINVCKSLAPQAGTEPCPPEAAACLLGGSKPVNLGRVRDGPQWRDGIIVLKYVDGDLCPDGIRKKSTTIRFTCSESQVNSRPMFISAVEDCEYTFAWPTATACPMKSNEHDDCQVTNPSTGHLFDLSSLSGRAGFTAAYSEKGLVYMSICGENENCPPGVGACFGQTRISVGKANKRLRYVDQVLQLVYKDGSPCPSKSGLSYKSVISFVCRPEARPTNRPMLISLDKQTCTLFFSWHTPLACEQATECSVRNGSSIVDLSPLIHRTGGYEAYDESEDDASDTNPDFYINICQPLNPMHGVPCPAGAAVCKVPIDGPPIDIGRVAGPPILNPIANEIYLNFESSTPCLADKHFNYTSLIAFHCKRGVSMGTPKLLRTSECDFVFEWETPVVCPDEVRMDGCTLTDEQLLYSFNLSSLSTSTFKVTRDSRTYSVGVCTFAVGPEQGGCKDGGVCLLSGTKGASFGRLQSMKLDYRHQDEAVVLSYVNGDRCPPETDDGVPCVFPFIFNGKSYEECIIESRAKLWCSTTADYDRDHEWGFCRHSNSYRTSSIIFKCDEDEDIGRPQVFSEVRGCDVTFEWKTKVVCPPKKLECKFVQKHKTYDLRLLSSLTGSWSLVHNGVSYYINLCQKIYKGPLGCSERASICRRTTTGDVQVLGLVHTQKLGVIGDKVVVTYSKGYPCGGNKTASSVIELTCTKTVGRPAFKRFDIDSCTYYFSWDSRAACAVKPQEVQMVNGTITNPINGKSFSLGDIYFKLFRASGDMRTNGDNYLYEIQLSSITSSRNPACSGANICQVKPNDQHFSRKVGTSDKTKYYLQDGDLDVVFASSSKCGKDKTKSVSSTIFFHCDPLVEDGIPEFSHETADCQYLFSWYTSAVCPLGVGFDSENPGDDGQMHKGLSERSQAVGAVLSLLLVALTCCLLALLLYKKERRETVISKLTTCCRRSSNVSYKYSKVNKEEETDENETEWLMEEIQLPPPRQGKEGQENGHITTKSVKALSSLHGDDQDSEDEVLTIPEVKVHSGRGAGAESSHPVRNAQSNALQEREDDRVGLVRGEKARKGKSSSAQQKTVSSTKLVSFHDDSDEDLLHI
# UniProt Q16539, sequence (Q16539 whole entry, looked up): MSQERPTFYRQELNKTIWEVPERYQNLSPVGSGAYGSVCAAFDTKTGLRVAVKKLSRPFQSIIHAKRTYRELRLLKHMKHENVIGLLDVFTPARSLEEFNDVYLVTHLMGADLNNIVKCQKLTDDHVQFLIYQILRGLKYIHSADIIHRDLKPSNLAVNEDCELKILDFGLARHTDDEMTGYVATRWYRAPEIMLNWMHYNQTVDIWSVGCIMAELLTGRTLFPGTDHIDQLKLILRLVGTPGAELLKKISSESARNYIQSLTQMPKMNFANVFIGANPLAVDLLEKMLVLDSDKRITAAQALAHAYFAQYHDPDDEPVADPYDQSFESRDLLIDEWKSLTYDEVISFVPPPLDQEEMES
# UniProt P36507, sequence (P36507 whole entry, looked up): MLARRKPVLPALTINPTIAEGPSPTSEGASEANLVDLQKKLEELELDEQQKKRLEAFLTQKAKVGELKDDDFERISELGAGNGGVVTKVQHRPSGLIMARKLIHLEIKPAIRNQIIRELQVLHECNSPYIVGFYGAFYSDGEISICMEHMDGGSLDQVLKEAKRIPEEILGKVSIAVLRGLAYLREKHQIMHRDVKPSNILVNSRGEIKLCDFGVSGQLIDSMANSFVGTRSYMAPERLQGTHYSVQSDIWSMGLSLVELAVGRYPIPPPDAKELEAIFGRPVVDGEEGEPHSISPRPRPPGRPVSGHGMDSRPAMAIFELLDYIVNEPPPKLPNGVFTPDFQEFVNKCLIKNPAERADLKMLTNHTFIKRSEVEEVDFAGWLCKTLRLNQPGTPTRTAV
# UniProt Q5XKP0, sequence (Q5XKP0 whole entry, looked up): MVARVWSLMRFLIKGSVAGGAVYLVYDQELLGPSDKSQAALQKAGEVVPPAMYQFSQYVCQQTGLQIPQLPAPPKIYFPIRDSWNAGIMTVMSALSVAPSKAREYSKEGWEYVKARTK
Target,log2 fold change [1],log2 fold change (filanesib),log2 fold change (zotarolimus),log2 fold change (idasanutlin),log2 fold change (alisertib),log2 fold change [2],log2 fold change (gefitinib),log2 fold change [3],log2 fold change (lapatinib),log2 fold change (pictilisib)
IGFBP2 (UniProt P18065),0.117,-0.238,-0.846 (active),0.439,0.11,-0.056,-0.228,0.363,-0.025,-0.252
IGF2R (UniProt P11717),0.041,0.007,-0.014,-0.012,-0.058,-0.065,-0.003,0,0.015,0.002
KEL (UniProt P23276),-0.042,0.034,-0.043,0.055,0.177,-0.015,0.07,0.176,-0.078,0.194
MAP2K3 isoform 3 (UniProt P46734),0.076,0.01,-0.018,-0.019,0.152,0.166,-0.086,-0.022,-0.079,0.07
MARCKS (UniProt P29966),0.108,0.004,0.001,0.062,0.006,-0.016,-0.003,0.069,0.019,-0.225
KCTD10 (UniProt Q9H3F6),0.086,0.177,-0.095,-0.049,-0.06,0.079,-0.03,-0.105,0.001,-0.039
LMNA (UniProt P02545),-0.093,0.088,0.018,0.093,0.096,-0.112,-0.014,0,0.028,0.008
MCU (UniProt Q8NE86),-0.056,-0.152,0.164,-0.091,-0.053,-0.053,-0.049,0.054,-0.099,0.09
KCT2 (UniProt Q8NC54),-0.015,-0.036,-0.044,-0.029,-0.074,0.021,0.032,0.039,-0.002,0.023
LARP7 isoform 3 (UniProt Q4G0J3),-0.258 (active),0.071,0.082,-0.019,-0.007,-0.165,0.001,0.042,0.082,-0.041
LRRFIP1 (UniProt Q32MZ4),-0.014,0.022,-0.034,0.019,-0.031,0.023,-0.007,0.025,-0.012,-0.027
MAP3K7 (UniProt O43318),0.105,0.026,-0.074,-0.03,0.084,0.065,0.016,-0.054,-0.058,0.088
LMBRD2 (UniProt Q68DH5),-0.031,-0.095,0.108,-0.012,-0.035,0.025,0.082,-0.021,0.026,0.057
LDAH isoform 2 (UniProt Q9H6V9),0.06,-0.137,0.057,-0.185,-0.041,-0.517 (active),0.004,0.032,-0.005,0.075
MAST4 (UniProt O15021),-0.023,-0.114,0.035,-0.103,-0.073,-0.283,-0.031,0.019,0.046,-0.036
MAP4K5 (UniProt Q9Y4K4),0.01,-0.083,0.021,0.067,0.134,0.224,-0.011,0.011,0.15,0.012

Target,log2 fold change [1],log2 fold change (filanesib),log2 fold change (zotarolimus),log2 fold change (idasanutlin),log2 fold change (alisertib),log2 fold change [2],log2 fold change (gefitinib),log2 fold change [3],log2 fold change (lapatinib),log2 fold change (pictilisib)
MAPKAPK5 (UniProt Q8IW41),-0.011,-0.133,0.009,-0.017,-0.084,0.269,0,-0.038,0.078,0.134
LYPLA2 (UniProt O95372),0.188,0.014,0.002,0.027,0.121,-0.23,0.047,0.044,-0.048,-0.026
IK (UniProt Q13123),0.056,0.156,0.007,0.102,-0.044,0.07,0.027,-0.096,-0.008,-0.035
KIAA1324L (UniProt A8MWY0),-0.03,0.091,-0.09,0.07,-0.013,0.028,0.109,0.049,-0.026,0.005
"LRBA, A0A494BZW2",0.006,-0.136,-0.127,-0.207,0.001,0.453,-0.026,0.046,-0.097,0.095
MAPK14 isoform 2 (UniProt Q16539),0,0.016,-0.033,-0.018,-0.058,-0.005,0.811,0.319,-0.034,-0.114
MARK3 (UniProt P27448),0.008,0.054,0.062,0.091,0.05,-0.219,-0.002,-0.063,0.022,-0.033
MICU1 isoform 3 (UniProt Q9BPX6),-0.047,-0.031,-0.034,0.05,-0.011,-0.278 (active),0.02,-0.056,0.019,-0.038
MAPRE3 (UniProt Q9UPY8),-0.242 (active),0.006,0.013,0.023,0.022,0.033,0.004,-0.013,-0.044,-0.008
MCUR1 (UniProt Q96AQ8),-0.042,0.019,-0.002,-0.13,0.009,0.181,0.009,0.052,-0.009,0.087
MAP2K2 (UniProt P36507),-0.014,-0.061,0.018,0,-0.103,-0.011,-0.011,0.007,-0.069,-0.023
MED1 (UniProt Q15648),-0.051,0.116,0.042,0.056,-0.056,-0.063,-0.039,0.016,0.114,0.077
IMMT isoform 2 (UniProt Q16891),0.006,-0.101,-0.045,0.04,-0.088,-0.25,-0.006,0.017,-0.151,-0.238
MICOS13 (UniProt Q5XKP0),0,-0.095,-0.048,-0.144,-0.014,-0.082,-0.032,0.079,-0.063,-0.001
LTN1 isoform 3 (UniProt O94822),0,-0.009,0.039,-0.136,0.01,0.04,-0.04,-0.108,-0.029,-0.157
